# Assay outcomes as filed in PubChem BioAssay.
# TbPYK inhibitor: inhibitors of Trypanosoma brucei pyruvate kinase. Potency, µM (top dose mostly 76.8 µM), for inactives: top-dose activity, negative = inhibition, hits mostly inhibitors. hit rate 0.12% among 410,000. TbPYK enzyme, Kinase-Glo Plus ATP luminescence, 45 min; note: potency is the fitted concentration of half-maximal effect; % is set by controls: 0 for no effect and ±100 for the full control effect; nearly all actives have a fitted effect of over 50% in size
#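 Luminescent Kinase-Glo Plus end-point after 45 min room-temperature reaction of T. brucei pyruvate kinase started with 130 uM ADP (final). Buffer TEA 50 mM pH 7.2 with KCl, MgCl2, BSA, Tween-20; titration-based qHTS with fitted concentration-effect curves.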
# SARS PLpro yeast-1: SARS-CoV PLP inhibition in yeast. S. cerevisiae expressing SARS-CoV PLpro, growth rescue. Potency, µM (top dose mostly 32.9 µM), without a hit: at the highest dose activity, positive = growth rescue, most hits filed as activators. hit rate 0.19% among 330,000. AID 485353; calls by dose curve; note: potency is the fitted concentration of half-maximal effect; 0% is about no effect; nearly all actives have a fitted effect of over 55% in size
# LmPK inh: blocks Leishmania mexicana pyruvate kinase activity | purified LmPK, Kinase-Glo ATP luminescence, 1 h | Potency, µM (top dose mostly 57.5 µM), inactives show top-dose activity change, negative = inhibition, usual class: inhibitors | hit rate 0.37% among 290,000 | AID 1721; note: potency is the fitted concentration of half-maximal effect; % is set by controls: 0 for no effect and ±100 for the full control effect
# Target sequence (Q27686 whole entry, looked up): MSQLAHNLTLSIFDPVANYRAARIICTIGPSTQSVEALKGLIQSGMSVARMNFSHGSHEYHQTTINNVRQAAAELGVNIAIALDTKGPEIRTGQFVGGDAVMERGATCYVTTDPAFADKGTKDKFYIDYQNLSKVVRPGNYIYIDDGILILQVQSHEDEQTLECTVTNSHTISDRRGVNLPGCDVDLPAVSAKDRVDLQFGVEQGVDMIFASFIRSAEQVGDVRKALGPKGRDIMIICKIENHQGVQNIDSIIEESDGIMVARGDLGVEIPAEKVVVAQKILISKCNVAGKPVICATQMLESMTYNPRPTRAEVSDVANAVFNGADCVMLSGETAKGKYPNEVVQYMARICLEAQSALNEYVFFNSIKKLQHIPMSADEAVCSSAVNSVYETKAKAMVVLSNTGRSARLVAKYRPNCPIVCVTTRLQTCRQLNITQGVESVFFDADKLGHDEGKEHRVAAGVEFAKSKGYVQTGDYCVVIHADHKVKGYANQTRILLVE
#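 Purified LmPK (0.1 nM) converted ADP (0.1 mM) to ATP with PEP (0.5 mM) in imidazole buffer pH 7.2 with KCl and MgCl2, 1 h at room temperature. ATP was read by Kinase-Glo luminescence; data normalized to uninhibited and no-enzyme controls.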
# RE007 growth inh: less growth of the S. pombe RE007 Vpr strain. S. pombe RE007 Vpr strain, BacTiter-Glo ATP luminescence, 24 h. Potency, µM (top dose mostly 92.2 µM), inactives show at the highest dose activity change, negative = less growth, most hits filed as inhibitors. hit rate 0.21% among 360,000; active = well fitted falling curve with a large enough effect; inconclusive = small, poorly fitted or top-dose-only effect; inactive = no such curve, though single readings can be large or run the other way; note: potency is the fitted concentration of half-maximal effect; % is set by controls: 0 for no effect and ±100 for the full control effect; nearly all actives have a fitted effect of over 50% in size
#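 Fission yeast RE007 carrying one integrated HIV-1 vpr copy, seeded at OD 0.01 in PMG+AL medium with 23 nL pinned compound. Grown 24 h at 30 degrees; viability read by BacTiter-Glo luminescence after 5 min.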
# Sm TGR inh: S. mansoni TGR enzyme inhibition; Q962Y6; purified TGR, DTNB reduction, TNB absorbance 405 nm; Potency, µM (top dose mostly 114 µM), for inactives: at the highest dose activity change, negative = inhibition, actives largely listed as inhibitors; hit rate 3% among 360,000; AID 485364; note: potency is the fitted concentration of half-maximal effect; % is set by controls: 0 for no effect and ±100 for the full control effect; nearly all actives have a fitted effect of over 60% in size
#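 Kinetic colorimetric format: TGR-catalysed, NADPH-driven DTNB reduction monitored via TNB absorbance. Enzyme dispensed at 20 nM; compound exposure 15 min at room temperature before reaction start.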
# NS1 function inh: influenza NS1 inhibition | Potency, µM (highest dose often 46.1 µM), inactives show at the top dose activity, positive = more growth | hit rate 0.4% among 270,000; calls by dose curve; note: potency is the fitted concentration of half-maximal effect; actives are rising curves; nearly all actives have a fitted effect of over 50% in size
#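 Growth recovery, yeast-based: influenza A NS1 expressed in S. cerevisiae causes slow growth, and suppressors are detected by OD600. The parent strain without NS1 is used as positive control.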
# SARS PLpro yeast-2: Rescues yeast growth by inhibiting SARS-CoV PLpro; shares compounds with SARS PLpro yeast-1; yeast expressing SARS-CoV PLpro, growth phenotype rescue; calls only; hit rate 19% among 1,000; call rule not given here
# An asterisk follows results filed as active; i = inactive; ? = inconclusive; . = no result given; + = active, no number. Sampled rows, rich in hits. Any-hit rate of the full collection: about 3.3%. Unless noted, calls come from the whole dose curve; as a rule, active = well fitted curve in the direction sought with a large enough effect; inconclusive = small, poorly fitted or top-dose-only effect, or another doubt; inactive = no such curve, though single readings can be large; an effect the other way counts as inactive or inconclusive.
SMILES,TbPYK inhibitor,SARS PLpro yeast-1,LmPK inh,RE007 growth inh,Sm TGR inh,NS1 function inh,SARS PLpro yeast-2
CN1C(=O)SC(Nc2ccccc2)C1=O (configuration not stated),-11%,13µM*,8%,2%,0%,-3%,i
COc1ccc(N(C(=O)c2ccco2)C(C(=O)NC2CCCCC2)c2cccs2)cc1OC (configuration not stated),-10%,-3%,-2%,16%,-8%,-1%,.
CCOC(=O)c1ccc2c(c1)N(Cc1ccc(F)cc1Cl)C(=O)c1ccccc1S2,-8%,.,.,.,13%,.,.
CN(C)c1ccc(CNC(=O)c2cccn2-c2nnc(N3CCCCC3)s2)cc1,-10%,.,.,.,-12%,.,.
CCc1nn2c(=O)cc(COC(=O)c3ccccc3NC(=O)c3ccc(C(C)(C)C)cc3)nc2s1,-9%,.,.,.,9%,.,.
COc1ccc(NS(=O)(=O)c2ccc3c(c2)CC(C)N3C(C)=O)c(OC)c1 (configuration not stated),2%,.,.,.,-1%,.,.
CCc1ccccc1N(C)C(=O)Cn1cnc2sc(C)c(S(=O)(=O)N3CCN(c4ncccn4)CC3)c2c1=O,6%,.,.,.,-3%,.,.
CCCSCCCNC(=O)C1CCN(C(=O)c2cnn(-c3ccccc3)c2-n2cccc2)CC1,1%,.,.,.,-7%,.,.
Cc1ccc(C(=O)c2oc3ccccc3c2NC(=O)Cc2ccccc2)cc1,-11%,.,.,.,-5%,.,.
C=CCc1cccc(/C=N/NC(=O)CCCNc2ccc(C)cc2)c1O,6%,14µM*,2%,.,-13%,1%,+
Cc1ccccc1-c1nc(CS(=O)CC(=O)NC2CCCC2)c(C)o1 (configuration not stated),-13%,6%,8%,-7%,0%,21%,.
O=C(NN=Cc1ccc(O)cc1O)c1ccccc1NS(=O)(=O)c1cccs1,0%,1.1µM*,.,6%,.,.,i
COc1ccc(C2COc3cc(O)ccc3C2)c(OC)c1O (configuration not stated),-15%,.,.,6%,.,.,.
COc1cccc(C2/C(=C(\O)c3ccc4c(c3)OCCO4)C(=O)C(=O)N2Cc2cccnc2)c1 (configuration not stated),-2%,?,-2%,5%,-1%,-2%,i
CC/C(CC(c1ccccc1)c1c(O)c2ccccc2oc1=O)=N\NC(N)=S (configuration not stated),0%,13µM*,1%,11%,4%,-4%,i
COc1ccc(N2C(=O)C(Cl)=C(Nc3ccccc3OC)C2=O)cc1,-6%,-24%,0%,9%,-1%,13%,.
CC(=O)c1ccc(OCc2cc(C(=O)N3CC4C[C@@H]5CC3C[C@H](C4)C5)no2)cc1,1%,16%,2%,5%,-26%,-17%,.
COc1cc(CNCc2ccccn2)ccc1OCc1ccc(Cl)cc1,-6%,?,0%,7%,8%,-7%,i
COc1ccc(S(=O)(=O)Nc2ccccc2)cc1,-3%,.,.,6%,.,.,.
CCc1ccccc1NC(=O)CN1CCN(C(=O)c2ccc(OCc3cn4ccccc4n3)cc2)CC1,-3%,?,.,-13%,-5%,.,i
CC1CCc2c(sc(NC(=O)Cc3ccccc3)c2C(=O)Nc2ccc(Cl)cc2)C1 (configuration not stated),1%,.,.,.,-12%,.,.
CC(C)C1Oc2ccccc2N(CC(=O)N(Cc2ccccn2)CC2CCCO2)C1=O (configuration not stated),6%,1.8µM*,2%,5%,0%,-4%,i
COc1cc(/C=C/c2nc(C#N)c(N3CCN(C)CC3)o2)cc(OC)c1OC,1%,.,.,.,1%,.,.
COc1ccc(S(=O)(=O)NCCS(=O)(=O)N2CCN(c3ccccc3)CC2)cc1C,3%,.,.,.,-7%,.,.
Cc1cccc(NC(=S)NNC(=O)COc2ccc(Cl)cc2Cl)c1,4%,10µM*,5%,12%,-20%,21%,+
SMILES,TbPYK inhibitor,SARS PLpro yeast-1,LmPK inh,RE007 growth inh,Sm TGR inh,NS1 function inh,SARS PLpro yeast-2
Cc1cc(NC(=O)N2CCC(CN3CCCCCC3)CC2)ccc1Br,-4%,.,.,.,-28%,.,.
CCOC(=O)c1nc(S(C)(=O)=O)ncc1N1CCOCC1,-2%,7%,-1%,6%,6%,4%,.
CCC(C)Sc1cc(C)c(C#N)c2nc3ccccc3n12 (configuration not stated),-2%,-20%,5%,-8%,-14%,-16%,.
O=C(c1ccccc1)N1CCN(C(=O)N2CCOCC2)CC1,4%,?,0%,12%,-2%,7%,i
O=C(Nc1ccc(F)cc1)C(c1ccccc1)N1CCN(S(=O)(=O)c2ccccc2)CC1 (configuration not stated),5%,?,2%,-1%,-2%,22%,i
N#Cc1nc(-c2ccc(F)cc2)oc1N1CCCC1,-25%,?,-3%,10%,-14%,7%,i
COc1cc(NC(=O)c2ccccc2)cc(OC)c1,-1%,-5%,-20%,-16%,-1%,-149%,.
O=C(Nc1ccc(F)c(F)c1)c1ccccc1-c1ccccc1,2%,14µM*,5%,-15%,-11%,0%,i
CCCCNC(=O)C1CCN(S(=O)(=O)c2c(C)noc2/C=C\c2ccc(OC)cc2)CC1,-6%,?,2%,10%,8%,0%,+
O=C(CN1C(=O)CC(c2ccc(F)cc2)=Nc2ccccc21)NCc1ccccc1Cl,-2%,.,.,.,-10%,.,.
CC(=O)C(Sc1nn(C)c(=S)s1)C(=O)Nc1ccccc1 (configuration not stated),32µM*,?,14%,?,25µM*,-5%,i
COc1ccc(N(CN2C(=O)c3ccccc3C2=O)C(=O)COc2ccc(Cl)cc2Cl)cc1,4%,13µM*,3%,-6%,-1%,-14%,i
CC(=O)c1cc(F)c(N2CCOCC2)cc1C,0%,10%,-2%,-4%,-21%,0%,.
O=C(CC(c1ccc(F)cc1)c1ccco1)N1CCOCC1 (configuration not stated),-10%,1%,3%,-12%,-12%,1%,.
O=C(/C=C/c1ccco1)Oc1cc(Br)cc(/C=N/NC(=O)c2ccccc2O)c1,2%,.,6%,-28%,-6%,18%,i
CCOC(=O)[C@H]1[C@H]2COc3ccc(Br)cc3[C@@H]2N2C(=O)CN(Cc3ccco3)C(=O)[C@@]12C,-15%,?,.,-3%,32µM*,.,i
CC1Cc2ccccc2N1c1ncnc2c1nnn2Cc1ccccc1 (configuration not stated),-1%,-1%,3%,-3%,-2%,-21%,.
Cc1ccc(S(=O)(=O)N2CCC(C(=O)OC(C)C(=O)NC3CCCCC3C)CC2)cc1C (configuration not stated),-3%,?,.,5%,4%,.,?
C/C(=N\NC(=S)NC1CCCCC1)c1ccc(C#N)cc1,-6%,16µM*,-2%,-7%,1%,11%,+
CC(NC(=O)c1ccc(N(C)C)cc1)C1CC2CCC1C2 (configuration not stated),2%,22µM*,9%,-9%,2%,13%,i
O=C(N/N=C/c1ccccn1)c1ccc(Br)cc1,-8%,?,-2%,?,0%,-50%,?
